The list is not random: actives were taken first. Their share in the collection is about 9.2%.
Lamin A splicing = LMNA splicing modulation | HeLa LMNA splicing GFP/RFP minigene ratio, 48 h | Potency, µM (top dose mostly 46.1 µM), for inactives: at the highest dose ratio change, negative = inhibition, most hits filed as inhibitors | actives 0.01% (n = 200,000) | AID 1487; active means well fitted inhibition curve with a large enough effect in the signal ratio, with a control signal flat, not every such curve was filed as active; inconclusive means small, poorly fitted or top-dose-only effect, or effect the other way, or a change in a side signal; the % refers to the signal ratio; further: on the % scale 0 is the no-effect control and ±100 the full control effect
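S3 HeLa stable clones carrying a lamin A-EGFP splicing minigene plus DsRed2 were seeded at 600 cells/well in Opti-MEM with 2% FBS, pin-dosed and incubated 48 h at 37°C. Acumen cytometry (488 nm) gave the GFP/RFP total-intensity ratio.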
JMJD2E inh = inhibitors of human JMJD2E histone demethylase | B2RXH2 | JMJD2E catalytic domain, FDH-coupled NADH fluorescence (FDH is formaldehyde dehydrogenase) | Potency, µM (top dose mostly 57.1 µM), for the others: top-dose activity change, negative = inhibition, most hits filed as inhibitors | actives 1.6% (n = 230,000) | AID 2147;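 further: 0% = wells with enzyme and -100% = buffer wells without enzyme; nearly all actives have a fitted effect of over 50% in size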
Target sequence (B2RXH2 1-337 limits assumed): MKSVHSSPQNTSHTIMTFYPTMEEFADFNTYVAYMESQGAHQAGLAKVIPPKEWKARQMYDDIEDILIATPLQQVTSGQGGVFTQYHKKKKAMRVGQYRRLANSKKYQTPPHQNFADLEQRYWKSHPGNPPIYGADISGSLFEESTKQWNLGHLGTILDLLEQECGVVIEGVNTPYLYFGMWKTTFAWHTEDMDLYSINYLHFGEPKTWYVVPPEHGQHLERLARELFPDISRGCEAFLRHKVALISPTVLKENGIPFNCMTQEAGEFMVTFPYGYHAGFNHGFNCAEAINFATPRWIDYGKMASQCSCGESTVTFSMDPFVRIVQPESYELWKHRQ
HTT cytoprotect = Huntington cell model cytoprotection by ATP luminescence; Potency, µM (highest dose often 56.4 µM), for inactives: cytoprotection (ATP increase), usual class: activators; AID 1471; actives 0.14% (n = 230,000); PC12 HTT-Q103 induced, cytoprotection, ATP luminescence, 40 h; active means well fitted curve in the direction sought with a large enough effect; inconclusive means small, poorly fitted or top-dose-only effect, or another doubt; inactive means no such curve, though single readings can be large; an effect the other way counts as inactive or inconclusive; further: % of control where 0% means no effect; nearly all actives have a fitted effect of over 45% in size
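ATP quantification (ATPlite) reports survival of PC12 cells in which tebufenozide, 100 nM final, switches on Htt exon 1 with 103 glutamines linked to GFP; compounds are titrated.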
ALDH1A1 inh = blocks purified human ALDH1A1 activity; P00352; Purified ALDH1A1, NADH fluorescence, propionaldehyde substrate; Potency, µM (series often up to 75.3 µM), for the others: at the highest dose activity, negative = inhibition, usual class: inhibitors; actives 7.3% (n = 220,000); AID 1030;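 further: plate controls were no enzyme wells and a reference inhibitor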
HttQ103 aggreg = reduces HttQ103-GFP aggregates in PC12 cells; actives 1.1% (n = 220,000); Potency, µM (top dose mostly 46.1 µM), for the others: at the highest dose activity change, negative = inhibition, most hits filed as inhibitors; PC12 HttQ103-GFP aggregates, Acumen cytometry, 40 h; active means well fitted curve in the direction sought with a large enough effect; inconclusive means small, poorly fitted or top-dose-only effect, or another doubt; inactive means no such curve, though single readings can be large; an effect the other way counts as inactive or inconclusive; further: on the % scale 0 is the no-effect control and ±100 the full control effect; nearly all actives have a fitted effect of over 60% in size
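Inducible Q103 Huntingtin exon 1–GFP PC12 line, 1500 cells/well in phenol red free DMEM with 5% equine and 5% calf serum. Tebufenozide 100 nM induced expression; compounds titrated; aggregates quantified by cytometry.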
HPGD inh = HPGD (human) dehydrogenase inhibition; Potency, µM, for the others: top-dose activity change, negative = inhibition, actives largely listed as inhibitors; actives 4.3% (n = 150,000); AID 894; purified HPGD, NADH fluorescence kinetic, PGE2 substrate; further: on the % scale 0 is the no-effect control and ±100 the full control effect
Target sequence (P15428 whole entry, looked up): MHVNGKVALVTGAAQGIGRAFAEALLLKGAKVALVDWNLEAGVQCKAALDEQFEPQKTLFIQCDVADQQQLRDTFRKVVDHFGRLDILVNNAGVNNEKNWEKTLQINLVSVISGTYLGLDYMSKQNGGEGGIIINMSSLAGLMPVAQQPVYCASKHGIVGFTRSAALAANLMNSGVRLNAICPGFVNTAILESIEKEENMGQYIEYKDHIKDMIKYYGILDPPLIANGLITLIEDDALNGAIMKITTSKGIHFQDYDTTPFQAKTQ
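NADH formation kinetics: reaction with 30 uM PGE2 and 1 mM NAD+ (final), 20 nM enzyme, Tris-HCl pH 8 with Tween 20, after 15 min compound preincubation at room temperature. Fluorescence change, last versus first of five reads.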
* = called active by the depositor; ? = inconclusive; . = no result shown; [ ] = remark or other dose. Unless noted, the call rests on the fitted dose curve; in most records, active means well fitted inhibition curve with a large enough effect (not every such curve was filed as active); inconclusive means small, poorly fitted or top-dose-only effect, or another doubt; inactive means no such curve, though single readings can be large or run the other way. Potency means the concentration at half of the fitted maximal effect.

SMILES | Lamin A splicing | JMJD2E inh | HTT cytoprotect | ALDH1A1 inh | HttQ103 aggreg | HPGD inh
Cc1ccc([N+](=O)[O-])c(C)[n+]1C | ? | 18µM* | -38% | -3% | 32% | .
O=C(Nc1cccc(S(=O)(=O)Nc2ccccc2F)c1)c1ccc2ccccc2n1 | -9%[46 µM] | -12% | 23%[10 µM] | 3.2µM* | -14% | .
C=CCSC1=N/C(=C\c2cc(OCC)c(OC(C)=O)c([N+](=O)[O-])c2)C(=O)S1 | 8% | 4% | -16%[10 µM] | 0% | 0% | 6.3µM*
CC(C)(C)NC(=S)NC(=O)C12CC3CCC(CC(C3)C1)C2 | 4% | -1% | 15%[10 µM] | ? | ? | 0%
CCNc1ccc(S(=O)(=O)N(C)C)cc1NCC(=O)Nc1ccccc1Br | 1%[46 µM] | -11% | -9% | 25µM* | 9% | .
O=C(c1ccncc1)N1CCC2(CCCN(c3ncccn3)C2)CC1 | . | . | 0% | 8% | . | -17%
CCN(C(=O)CSc1nc2ccccc2n1Cc1ccc(C(=O)OC)cc1)c1ccccc1 | -11%[46 µM] | . | . | . | . | .
S=C(Nc1ccccc1)Nn1cnnc1 | -6% | -2% | ? | 6.3µM* | 0% | 14µM*
Cc1cc(-c2n[nH]c(=S)n2/N=C/C=C/c2ccccc2)n[nH]1 | -7% | -4% | 5%[10 µM] | -6% | 21% | 16µM*
Cc1ccc(CN(C(=O)c2ccccc2)c2ccccn2)o1 | -1%[46 µM] | . | . | . | . | .
COc1ccc(CCC(C)Nc2ccc(F)c(F)c2)cc1 (stereo not drawn) | -9% | 8% | 3%[10 µM] | ? | 11µM* | -9%
Cc1ccc(S(=O)(=O)N/N=C/c2c(F)cccc2Cl)cc1 | -24% | 7% | -16%[10 µM] | 28µM* | 8% | -9%
COc1ccc(N2C(=O)C3CCCN3C2c2ccccc2Cl)cc1 (stereo not drawn) | -3% | ? | 7% | 10µM* | 3% | -20%
CC(C)CN(CC(C)C)S(=O)(=O)N1CCC(C(=O)NCc2ccc3c(c2)OCO3)CC1 | . | 9% | -27% | 3% | -14% | .
CCCN(C(=O)Cn1ncc2c(=O)oc3ccccc3c21)c1cccc(C)c1 | -2% | -1% | -14% | 11µM* | 21% | 3%
COc1ccc(CNCc2ccco2)cc1OCc1ccccc1 | -2% | 4% | -21%[10 µM] | 11µM* | 3% | -11%
COc1cccc(OCC(=O)Nc2ccccc2-c2ccccc2)c1 | . | ? | -6%[10 µM] | 20µM* | -4%[9.22 µM] | .
CCOC(=O)c1ccc(NC(=O)CN2Cc3ccccc3C2=O)cc1 | -5%[46 µM] | . | . | . | . | .
Cn1c(-c2sccc2OCc2ccc(Cl)cc2Cl)n[nH]c1=S | 9%[46 µM] | ? | -2%[10 µM] | 32µM* | -8% | .
O=C(NC(=S)NCC1CCCO1)c1ccccc1[N+](=O)[O-] (stereo not drawn) | . | 4% | -20%[10 µM] | ? | -8%[9.22 µM] | .
CC1=C(C)C(=O)N(c2ccccn2)C1=O | -2% | -1% | -10%[10 µM] | 6% | 3% | -3%
Cc1occc1C(=O)N/N=C/C=C\c1ccccc1[N+](=O)[O-] | ? | -1% | -14% | ? | 27% | .
O=[N+]([O-])c1ccc(S(=O)(=O)Cc2ccccc2)c2nonc12 | . | . | 7%[10 µM] | 1.8µM* | . | 3.2µM*
COc1cc([N+](=O)[O-])cc(/C=N/NC(=O)C(C)Nc2cccc3ccccc23)c1O (stereo not drawn) | ? | 4.5µM* | 22%[10 µM] | -4% | 13µM* | -24%
COC(=O)C1=C(C(=O)OC)[C@@H]2N(C)c3ccccc3[C@@]23C[C@@H](CO)N(C(=O)c2cc(C)oc2C)C3=N1 | -7%[9.22 µM] | 5%[11.4 µM] | -6%[10 µM] | 7%[13.5 µM] | . | -15%
SMILES | Lamin A splicing | JMJD2E inh | HTT cytoprotect | ALDH1A1 inh | HttQ103 aggreg | HPGD inh
CCCCCCOc1ccc(N2C(=O)CC(S/C(N)=N/N=C(\C)c3cccs3)C2=O)cc1 (stereo not drawn) | 6% | -2% | 0.79µM* | 10% | -1% | -3%
CCCCCCCCCCCC(=O)OCC(O)C1OCC(O)C1O (stereo not drawn) | . | . | -8% | . | -5% | .
O=C(c1ccc(Cl)cc1)c1coc2ccc(O)cc12 | ? | 1% | -40% | 9% | 0.63µM* | -12%
O=C(NC(=S)Nc1ccc2c(c1)OCCO2)c1ccccc1 | 13% | -1% | -54% | 22µM* | 18% | -16%
Cc1cnc(CNc2ncncc2-c2cccnc2)cn1 | -2% | . | 10% | 3% | . | .
Cc1ccc(NC(=O)c2c(C)oc3ncn(C)c(=O)c23)cc1F | -1%[46 µM] | . | . | . | . | .
COc1ccc2cc(CN(Cc3ccco3)C(c3nnnn3C3CCCCC3)C(C)C)c(=O)[nH]c2c1 (stereo not drawn) | 11% | -9% | 1%[10 µM] | 16µM* | -4% | -16%
Cc1cccc(NC(=O)c2ccc(C3SCC(=O)N3CCc3ccccc3)cc2)c1 (stereo not drawn) | ? | -6% | -7%[10 µM] | ? | -30% | ?
COc1ccc(O[C@H]2C=C[C@@H](c3ccccc3)O[C@H]2COC(=O)CC/C(C)=N/OCC[C@@H]2C=C[C@H](OC(C)=O)[C@H](COC(C)=O)O2)cc1 | . | . | -17%[10 µM] | -3%[13.5 µM] | . | .
C#CCCCCCCC#CCN(C)C | 3% | 16µM* | . | ? | 2% | ?
COc1cccc(Cn2c(Oc3cccc(C)c3)nc3c2c(=O)n(C)c(=O)n3C)c1 | 1% | 6% | -13% | ? | -27% | -4%
COc1ccc(-n2c(SC3CCOC3=O)nc3ccccc32)cc1 (stereo not drawn) | -7% | -2% | -8% | 6% | 6% | 0%
CC(=O)c1ccc(N2CCCCC2)c(F)c1 | . | -31% | -22%[10 µM] | -6% | -11%[9.22 µM] | .
CC1=C(n2nnc3ccccc32)C(c2ccccc2)C(C#N)=C(N)O1 (stereo not drawn) | -16% | ? | 4% | 13µM* | 11% | ?
Cc1nn(C(=O)c2ccco2)c(C)c1Br | -3% | 8% | 6% | ? | -1%[9.22 µM] | -6%
COCCSc1ccccc1C(=O)NCc1ccco1 | -1% | 6% | 10% | 14µM* | 23% | 8.9µM*

Screening results (PubChem BioAssay)
